# The supplement of paper PMC8728848
# The sample as a whole holds a higher share of the strongest signals than the screen did.
# B1: CBP21 (Serratia marcescens), O83009 (protein)
# chain: MNKTSRTLLSLGLLSAAMFGVSQQANAHGYVESPASRAYQCKLQLNTQCGSVQAEPQSVEGLKGFPQAGPADGHIASADKSTFFELDQQTPTRWNKLNLKTGPNSFTWKLTARHSTTSWRYFITKPNWDASQPLTRASFDLTPFCQFNDGGAIPAAQVTHQCNIPADRSGSHVILAVWDIADTANAFYQAIDVNLSK
# Legend:
# Assay in all cases: glycan array binding signal (z-score within array); higher = stronger binding
# Conditions in all cases: glycan notation: IUPAC condensed, linker removed; mutation: Y54A
# [1] = molecular target: Fuc(a1-2)Gal(b1-4)GlcNAc(b1-2)Man
# In short: (§1)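 The binding signal is a Z-score computed within each array and averaged over linkers. Arrays of the same protein sequence at different concentrations or buffers were also averaged together. Data originate from 3228 arrays in the Consortium for Functional Glycomics database, kept only where the protein sequence was available.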
# [2] = molecular target: Fuc(a1-2)Gal(b1-4)GlcNAc(b1-3)Gal(b1-4)GlcNAc(b1-2)Man(a1-3)[Fuc(a1-2)Gal(b1-4)GlcNAc(b1-3)Gal(b1-4)GlcNAc(b1-2)Man(a1-6)]Man(b1-4)GlcNAc(b1-4)GlcNAc
# In short: as §1
# [3] = molecular target: Fuc(a1-2)Gal6S(b1-3)GlcNAc
# In short: as §1
# [4] = molecular target: Fuc(a1-2)[Gal(a1-3)]Gal(b1-3)GlcNAc(b1-6)GalNAc
# In short: as §1
# [5] = molecular target: Fuc(a1-2)[GalNAc(a1-3)]Gal(b1-3)GalNAc(b1-3)Gal(a1-4)Gal(b1-4)Glc
# In short: as §1
# Fuc(b1-3)GlcNAc = molecular target: Fuc(b1-3)GlcNAc
# In short: as §1
# [6] = molecular target: Gal(a1-3)Gal(b1-4)GlcNAc(b1-2)Man(a1-3)[Gal(a1-3)Gal(b1-4)GlcNAc(b1-2)Man(a1-6)]Man(b1-4)GlcNAc(b1-4)GlcNAc
# In short: as §1
# [7] = molecular target: Gal(a1-3)Gal(b1-4)GlcNAc(b1-6)GalNAc
# In short: as §1
# Gal(b1-3)Gal = molecular target: Gal(b1-3)Gal
# In short: as §1
# [8] = molecular target: Gal(b1-3)GlcNAc(b1-3)Gal(b1-3)GlcNAc
# In short: as §1
# [9] = molecular target: Gal(b1-3)GlcNAc(b1-3)Gal(b1-4)Glc
# In short: as §1
# [10] = molecular target: Gal(b1-3)[Fuc(a1-4)]GlcNAc(b1-2)Man
# In short: as §1
# [11] = molecular target: Gal(b1-3)[Fuc(a1-4)]GlcNAc(b1-2)Man(a1-3)[Gal(b1-3)[Fuc(a1-4)]GlcNAc(b1-2)Man(a1-6)]Man(b1-4)GlcNAc(b1-4)[Fuc(a1-6)]GlcNAc
# In short: as §1
# [12] = molecular target: Gal(b1-4)GlcNAc(b1-2)[Gal(b1-4)GlcNAc(b1-4)]Man(a1-3)[Gal(b1-4)GlcNAc(b1-2)[Gal(b1-4)GlcNAc(b1-6)]Man(a1-6)]Man(b1-4)GlcNAc(b1-4)GlcNAc
# In short: as §1
# [13] = molecular target: Gal(b1-4)GlcNAc(b1-3)Gal(b1-4)GlcNAc(b1-3)Gal(b1-4)GlcNAc(b1-3)Gal(b1-4)GlcNAc(b1-2)Man(a1-3)[Gal(b1-4)GlcNAc(b1-3)Gal(b1-4)GlcNAc(b1-3)Gal(b1-4)GlcNAc(b1-3)Gal(b1-4)GlcNAc(b1-2)Man(a1-6)]Man(b1-4)GlcNAc(b1-4)GlcNAc
# In short: as §1
# [14] = molecular target: Gal(b1-4)GlcNAc(b1-3)Gal(b1-4)GlcNAc(b1-3)Gal(b1-4)GlcNAc(b1-3)Gal(b1-4)GlcNAc(b1-3)Gal(b1-4)GlcNAc(b1-2)Man(a1-3)[Gal(b1-4)GlcNAc(b1-3)Gal(b1-4)GlcNAc(b1-3)Gal(b1-4)GlcNAc(b1-3)Gal(b1-4)GlcNAc(b1-3)Gal(b1-4)GlcNAc(b1-2)Man(a1-6)]Man(b1-4)GlcNAc(b1-4)[Fuc(a1-6)]GlcNAc
# In short: as §1
# [15] = molecular target: Gal(b1-4)GlcNAc(b1-3)Gal(b1-4)GlcNAc(b1-3)Gal(b1-4)GlcNAc(b1-3)Gal(b1-4)GlcNAc(b1-3)Gal(b1-4)GlcNAc(b1-2)[Gal(b1-4)GlcNAc(b1-3)Gal(b1-4)GlcNAc(b1-3)Gal(b1-4)GlcNAc(b1-3)Gal(b1-4)GlcNAc(b1-3)Gal(b1-4)GlcNAc(b1-6)]Man(a1-6)[Gal(b1-4)GlcNAc(b1-3)Gal(b1-4)GlcNAc(b1-3)Gal(b1-4)GlcNAc(b1-3)Gal(b1-4)GlcNAc(b1-3)Gal(b1-4)GlcNAc(b1-2)Man(a1-3)]Man(b1-4)GlcNAc(b1-4)[Fuc(a1-6)]GlcNAc
# In short: as §1
# [16] = molecular target: Gal(b1-4)GlcNAc(b1-3)Gal(b1-4)GlcNAc(b1-3)[Gal(b1-4)GlcNAc(b1-3)Gal(b1-4)GlcNAc(b1-6)]GalNAc
# In short: as §1
# Gal(b1-6)Gal = molecular target: Gal(b1-6)Gal
# In short: as §1
# [17] = molecular target: Gal3S(b1-4)[Fuc(a1-3)]GlcNAc6S
# In short: as §1
# Gal3S6S(b1-4)GlcNAc6S = molecular target: Gal3S6S(b1-4)GlcNAc6S
# In short: as §1
# Gal4S6S(b1-4)GlcNAc = molecular target: Gal4S6S(b1-4)GlcNAc
# In short: as §1
# Gal6S(b1-4)GlcNAc = molecular target: Gal6S(b1-4)GlcNAc
# In short: as §1
# [18] = molecular target: GalNAc(b1-3)Gal(a1-4)Gal(b1-4)GlcNAc(b1-3)Gal(b1-4)Glc
# In short: as §1
# GalNAc(b1-3)GalNAc = molecular target: GalNAc(b1-3)GalNAc
# In short: as §1
# [19] = molecular target: GalNAc3S(b1-4)[Fuc(a1-3)]GlcNAc
# In short: as §1
# [20] = molecular target: GlcA3S(b1-3)Gal(b1-4)GlcNAc(b1-3)Gal(b1-4)Glc
# In short: as §1
# [21] = molecular target: GlcNAc(b1-2)Gal(b1-3)GalNAc
# In short: as §1
# [22] = molecular target: Man(a1-3)[Man(a1-6)]Man(a1-6)[Man(a1-2)Man(a1-3)]Man(b1-4)GlcNAc(b1-4)GlcNAc
# In short: as §1
# [23] = molecular target: Neu5Ac(a2-3)Gal(b1-3)GalNAc6S
# In short: as §1
# [24] = molecular target: Neu5Ac(a2-3)Gal(b1-3)GlcNAc(b1-2)Man(a1-3)[Neu5Ac(a2-3)Gal(b1-3)GlcNAc(b1-2)Man(a1-6)]Man(b1-4)GlcNAc(b1-4)GlcNAc
# In short: as §1
# [25] = molecular target: Neu5Ac(a2-3)Gal(b1-3)GlcNAc(b1-2)[Neu5Ac(a2-3)Gal(b1-3)GlcNAc(b1-4)]Man(a1-6)[Neu5Ac(a2-3)Gal(b1-3)GlcNAc(b1-2)Man(a1-3)]Man(b1-4)GlcNAc(b1-4)GlcNAc
# In short: as §1
# [26] = molecular target: Neu5Ac(a2-3)Gal(b1-3)GlcNAc6S
# In short: as §1
# [27] = molecular target: Neu5Ac(a2-3)Gal(b1-3)[Neu5Ac(a2-6)]GalNAc
# In short: as §1
# [28] = molecular target: Neu5Ac(a2-3)Gal(b1-4)GlcNAc(b1-2)Man(a1-3)[Neu5Ac(a2-3)Gal(b1-4)GlcNAc(b1-2)Man(a1-6)]Man(b1-4)GlcNAc(b1-4)GlcNAc
# In short: as §1
# [29] = molecular target: Neu5Ac(a2-3)Gal(b1-4)GlcNAc(b1-3)GalNAc
# In short: as §1
# [30] = molecular target: Neu5Ac(a2-3)Gal(b1-4)[Fuc(a1-3)]GlcNAc(b1-3)GalNAc
# In short: as §1
# [31] = molecular target: Neu5Ac(a2-3)Gal6S(b1-4)GlcNAc
# In short: as §1
# Neu5Ac(a2-6)Gal(b1-4)Glc = molecular target: Neu5Ac(a2-6)Gal(b1-4)Glc
# In short: as §1
# [32] = molecular target: Neu5Ac(a2-6)Gal(b1-4)GlcNAc(b1-2)Man(a1-3)[GlcNAc(b1-4)][Neu5Ac(a2-6)Gal(b1-4)GlcNAc(b1-2)Man(a1-6)]Man(b1-4)GlcNAc(b1-4)GlcNAc
# In short: as §1
# [33] = molecular target: Neu5Ac(a2-6)Gal(b1-4)GlcNAc(b1-2)[Neu5Ac(a2-6)Gal(b1-4)GlcNAc(b1-4)]Man(a1-3)[GlcNAc(b1-4)][Neu5Ac(a2-6)Gal(b1-4)GlcNAc(b1-2)[Neu5Ac(a2-6)Gal(b1-4)GlcNAc(b1-6)]Man(a1-6)]Man(b1-4)GlcNAc(b1-4)GlcNAc
# In short: as §1
# [34] = molecular target: Neu5Ac(a2-6)Gal(b1-4)GlcNAc(b1-3)Gal(b1-4)GlcNAc(b1-3)Gal(b1-4)GlcNAc
# In short: as §1
# [35] = molecular target: Neu5Ac(a2-6)Gal(b1-4)GlcNAc(b1-3)Gal(b1-4)[Fuc(a1-3)]GlcNAc(b1-3)Gal(b1-4)[Fuc(a1-3)]GlcNAc
# In short: as §1
# [36] = molecular target: Neu5Ac(a2-6)Gal(b1-4)GlcNAc(b1-6)[Gal(b1-3)]GalNAc
# In short: as §1
# [37] = molecular target: Neu5Ac(a2-6)Gal(b1-4)GlcNAc6S
# In short: as §1
# [38] = molecular target: Neu5Ac(a2-8)Neu5Ac(a2-8)Neu5Ac(a2-3)Gal(b1-4)Glc
# In short: as §1
# [39] = molecular target: Neu5Ac(a2-8)Neu5Gc(a2-3)Gal(b1-4)GlcNAc
# In short: as §1
# Neu5Ac(b2-6)GalNAc = molecular target: Neu5Ac(b2-6)GalNAc
# In short: as §1
# [40] = molecular target: Neu5Gc(a2-3)Gal(b1-4)GlcNAc(b1-3)Gal(b1-4)GlcNAc(b1-2)Man(a1-3)[Neu5Gc(a2-3)Gal(b1-4)GlcNAc(b1-3)Gal(b1-4)GlcNAc(b1-2)Man(a1-6)]Man(b1-4)GlcNAc(b1-4)GlcNAc
# In short: as §1
# [41] = molecular target: Neu5Gc(b2-6)Gal(b1-4)GlcNAc
# In short: as §1
binder,measurement,setting,value
B1,glycan array binding signal (z-score),[1],-0.872
same,glycan array binding signal (z-score),[2],2.34
same,glycan array binding signal (z-score),[3],4.33
same,glycan array binding signal (z-score),[4],-0.403
same,glycan array binding signal (z-score),[5],-0.164
same,glycan array binding signal (z-score),Fuc(b1-3)GlcNAc,-0.276
same,glycan array binding signal (z-score),[6],-0.395
same,glycan array binding signal (z-score),[7],1.24
same,glycan array binding signal (z-score),Gal(b1-3)Gal,-0.635
same,glycan array binding signal (z-score),[8],0.339
same,glycan array binding signal (z-score),[9],1.22
same,glycan array binding signal (z-score),[10],0.608
same,glycan array binding signal (z-score),[11],0.588
same,glycan array binding signal (z-score),[12],0.113
same,glycan array binding signal (z-score),[13],0.181
same,glycan array binding signal (z-score),[14],5.09
same,glycan array binding signal (z-score),[15],1.3
same,glycan array binding signal (z-score),[16],-0.31
same,glycan array binding signal (z-score),Gal(b1-6)Gal,-0.809
same,glycan array binding signal (z-score),[17],-0.109
same,glycan array binding signal (z-score),Gal3S6S(b1-4)GlcNAc6S,4.88
same,glycan array binding signal (z-score),Gal4S6S(b1-4)GlcNAc,0.517
same,glycan array binding signal (z-score),Gal6S(b1-4)GlcNAc,4.2
same,glycan array binding signal (z-score),[18],-0.857
same,glycan array binding signal (z-score),GalNAc(b1-3)GalNAc,-0.995
same,glycan array binding signal (z-score),[19],0.039
same,glycan array binding signal (z-score),[20],-0.278
same,glycan array binding signal (z-score),[21],-0.7
same,glycan array binding signal (z-score),[22],0.228
same,glycan array binding signal (z-score),[23],5.86
same,glycan array binding signal (z-score),[24],-0.307
same,glycan array binding signal (z-score),[25],5.4
same,glycan array binding signal (z-score),[26],-0.121
same,glycan array binding signal (z-score),[27],3.97
same,glycan array binding signal (z-score),[28],-0.458
same,glycan array binding signal (z-score),[29],3.83
same,glycan array binding signal (z-score),[30],0.503
same,glycan array binding signal (z-score),[31],4.07
same,glycan array binding signal (z-score),Neu5Ac(a2-6)Gal(b1-4)Glc,-0.381
same,glycan array binding signal (z-score),[32],-0.098
same,glycan array binding signal (z-score),[33],0.142
same,glycan array binding signal (z-score),[34],-0.314
same,glycan array binding signal (z-score),[35],4.6
same,glycan array binding signal (z-score),[36],0.13
same,glycan array binding signal (z-score),[37],3.37
same,glycan array binding signal (z-score),[38],0.027
same,glycan array binding signal (z-score),[39],-0.455
same,glycan array binding signal (z-score),Neu5Ac(b2-6)GalNAc,-0.919
same,glycan array binding signal (z-score),[40],2.24
same,glycan array binding signal (z-score),[41],-0.206
